Source: PubChem BioAssay
HepG2 tox = kills HepG2 cells in TGF-b inhibitor counter-screen | actives 0.76% (n = 410,000) | Potency, µM (titrated, usually from 46.1 µM), most hits filed as cytotoxic | HepG2 CAGA-GFP viability, ATP luminescence, 18 h
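HepG2 CAGA-GFP cells (1000/well, DMEM with 1% FBS) received compound, then TGF-beta at 500 pg/mL final, and were incubated 18 hours at 37 degrees C. Viability was read by CellTiter-Glo luminescence. Media-only wells were set as complete cell-killing and DMSO as no toxicity.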
IL-1B inflam inh = inflammasome signaling inhibition, IL-1 beta readout; THP-1 LPS/ATP IL-1B secretion, AlphaLISA, 16 h; hits give low values; activity change, % at 57.5 µM; actives 4.7% (n = 360,000); AID 743279; in the data active means activity change below about -50%; inconclusive means mostly about -30% to -49%
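THP-1 cells pretreated 1 hr with compounds (up to 57.5 uM final), then stimulated with LPS (250 ng/mL final) plus ATP (1.25 mM final); secreted IL-1B measured by AlphaLISA after 16 hr, decreased signal indicating inhibition.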
TDP1 inh = inhibitors of human tyrosyl-DNA phosphodiesterase TDP1; Q9NUW8; recombinant TDP1, AlphaScreen DNA substrate cleavage; Potency, µM (titrated, usually from 130 µM), most hits filed as inhibitors; actives 0.28% (n = 350,000); further: nearly all actives have a fitted effect of over 40% in size
Target sequence (Q9NUW8 whole entry, looked up): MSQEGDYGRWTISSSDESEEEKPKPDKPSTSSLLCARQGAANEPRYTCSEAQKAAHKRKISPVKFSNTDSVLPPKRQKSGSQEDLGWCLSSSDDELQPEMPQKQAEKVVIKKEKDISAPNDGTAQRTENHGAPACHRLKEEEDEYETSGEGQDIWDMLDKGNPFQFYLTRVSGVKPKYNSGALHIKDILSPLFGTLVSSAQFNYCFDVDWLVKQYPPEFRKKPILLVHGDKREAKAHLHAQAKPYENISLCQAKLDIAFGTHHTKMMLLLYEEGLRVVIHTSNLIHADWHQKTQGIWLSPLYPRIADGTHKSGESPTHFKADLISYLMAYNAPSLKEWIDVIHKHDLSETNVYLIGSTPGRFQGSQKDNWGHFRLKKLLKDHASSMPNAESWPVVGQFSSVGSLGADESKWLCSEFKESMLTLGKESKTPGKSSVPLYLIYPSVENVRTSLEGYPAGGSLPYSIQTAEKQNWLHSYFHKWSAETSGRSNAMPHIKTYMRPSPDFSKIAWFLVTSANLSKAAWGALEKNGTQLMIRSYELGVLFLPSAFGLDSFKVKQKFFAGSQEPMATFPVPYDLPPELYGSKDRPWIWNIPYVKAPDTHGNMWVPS
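Enzyme-compound mixtures sat 15 min at room temperature, followed by a 5 min reaction with 15 nM final substrate and 10 min with AlphaScreen beads. Recombinant human Tdp1 was used at 1 nM final.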
DT40 TDP1 CPT = growth inhibition of DT40 Tdp1-/-;hTDP1 cells with camptothecin (screen for TDP1 inhibitors) | chicken DT40 Tdp1-/-;hTDP1 cells + 20 nM CPT, ATP luminescence, 48 h | Potency, µM (top dose mostly 46.2 µM), most hits filed as inhibitors | actives 12% (n = 420,000); further: nearly all actives have a fitted effect of over 55% in size
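Cell growth measured by CellTiter-Glo luminescence after a minimum 48 h, 37 C compound exposure with 20 nM CPT in Tdp1-knockout DT40 cells stably expressing hTDP1, seeded 400/well; qHTS titration format.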
DT40 TDP1 no CPT = qHTS for Inhibitors of human tyrosyl-DNA phosphodiesterase 1 (TDP1): qHTS in cells in absence of CPT; Potency, µM (highest dose often 46.2 µM), usual class: inhibitors; DT40 Tdp1-/- hTDP1 cells, no CPT, ATP luminescence, 48 h; actives 15% (n = 420,000); AID 686978, 2013; further: nearly all actives have a fitted effect of over 55% in size
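Chicken DT40 Tdp1-/- cells stably complemented with human TDP1 were seeded at 400 cells/well with DMSO in place of 20 nM camptothecin. After compound pinning, cells grew at least 48 hr at 37 °C; viability read by CellTiter-Glo luminescence.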
TGFb inhibitor = inhibitors of TGF-b signaling; Potency, µM (highest dose often 46.1 µM), hits mostly inhibitors; AID 588855; actives 1.2% (n = 410,000); HepG2 CAGA-GFP TGF-b/SMAD3 reporter, GFP fluorescence, 18 h; TGF-beta stimulated, 500 pg/mL final; further: nearly all actives have a fitted effect of over 65% in size
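HEPG2 CAGA-GFP cells (1000/well, DMEM with 1% FBS) were pre-incubated 2 h at 37 degrees C, given compound by pin tool, then stimulated with TGF-beta at 500 pg/mL final for 18 h before per-cell GFP fluorescence imaging.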
Hits are given with their value; – = inactive; ? = inconclusive; · = no result given; ! = a repeat was not active; [ ] = remark or other dose. Most compounds without a hit are left out; they make up all but 18% or so of the library. Unless noted, the call rests on the fitted dose curve; in most records, active means well fitted curve in the direction sought with a large enough effect; inconclusive means small, poorly fitted or top-dose-only effect, or another doubt; inactive means no such curve, though single readings can be large; an effect the other way counts as inactive or inconclusive.

SMILES | HepG2 tox | IL-1B inflam inh | TDP1 inh | DT40 TDP1 CPT | DT40 TDP1 no CPT | TGFb inhibitor
CCOc1ccccc1C(=O)Nc1cccc2cccnc12 | – | – | · | – | – | –
CCOC(=O)NC1CCc2cc(OC)c(OC)c(OC)c2-c2ccc(SC)c(=O)cc21 (configuration not stated) | – | – | · | 0.01µM | 0.016µM | –
Cn1c(=O)c(-c2cccc(C#N)c2)nc2cnc(Oc3ccccc3)nc21 | · | · | · | – | – | ·
CCC/C(C#Cc1cc(OC)cc(OC)c1)=C1/c2ccccc2C(=O)N1c1ccccc1 | – | – | – | 26µM | ? | ?
Cc1ccc(-n2cnnn2)cc1S(N)(=O)=O | – | · | – | – | – | –
CCCCCc1ccc(-c2cn(Cc3ccc4c(c3)C(=O)c3ccccc3C4=O)nn2)cc1 | – | · | · | – | – | –
CCOC(=O)NC(=O)c1cn(Nc2ccccc2C(F)(F)F)c(=O)[nH]c1=O | – | – | · | – | – | –
Cn1cnnc1SCNC(=O)C(F)(F)F | – | – | – | – | – | –
O=C(Nc1ccc(O)c(-c2nc3ccccc3o2)c1)C1(c2ccc(Br)cc2)CCCC1 | – | – | – | ? | 13µM | ?
CC(C)(C)c1ccc(C(=O)Nc2ccc(N3CCOCC3)cc2)cc1 | – | ? | – | 18µM | 18µM | –
Cc1nn(-c2ccccc2)c(Cl)c1/C=N/NC(=O)c1ccccc1F | – | – | – | – | ? | –
Cc1ccc(N2C(=O)c3cccc([N+](=O)[O-])c3C2=O)cc1C | – | ? | – | – | – | –
CCOC(=O)N1CCN(C(=O)COc2ccc(S(=O)(=O)Nc3ccc(OCC)cc3)cc2)CC1 | – | – | – | ? | 23µM | –
NS(=O)(=O)c1ccc(NC(=O)COC(=O)c2cc([N+](=O)[O-])ccc2Cl)cc1 | – | -90 | – | – | – | –
CCC1CCc2nc3sc(C(=O)Nc4ccc(F)cc4F)c(N)c3cc2C1 (configuration not stated) | – | · | · | 8.2µM | ? | –
O=[N+]([O-])c1cc(N(CCO)CCO)ccc1NCCO | · | · | – | · | · | ·
C[C@@H](CSc1ccc(Br)cc1)CN1CC[C@H](O)CCC1=O | – | – | – | 13µM | 13µM | –
CC1Cc2cc(S(=O)(=O)N3CCC(C(=O)N(C)Cc4ccccc4)CC3)ccc2N1C(=O)C1CC1 (configuration not stated) | – | – | – | ? | ? | –
N=C(N)c1ccc(OCCCOc2ccc(C(=N)N)cc2Br)c(Br)c1 | · | · | · | 4.7µM | 3.8µM | ·
CCOC(=O)c1c(-c2ccccc2)nc2ccccn12 | – | – | – | ? | ? | ?
CC(=O)OCC(=O)[C@@]1(O)CC[C@H]2[C@@H]3CCC4=CC(=O)C=C[C@]4(C)[C@@]3(F)[C@@H](O)C[C@@]21C | – | -56 | · | – | – | –
CCn1c(-c2cccnc2)nc2cc(NC(=O)COC)cc(C(=O)N3CCc4ccccc4C3)c21 | · | · | · | –[9.04 µM] | – | ·
CCN(CC)CC(=O)Nc1ccc(-c2nc3cc(NC(=O)CN(CC)CC)ccc3o2)cc1 | – | – | – | 20.6µM | 18.4µM | –
O=C(c1csnn1)N1CCC2(CC1)CN(c1cccc(-c3ccccc3)c1)C2 | · | · | · | 23µM | 21µM | ·
Cc1ccc(-c2nnc(Nc3ccc(CC(N)=O)cc3)c3ccccc23)cc1S(=O)(=O)NCCO | – | – | · | – | – | –
CN(C)C(=O)c1ccc(NC(=O)COC(=O)/C=C/c2cccs2)cc1 | – | – | – | – | – | –
